aSyn UTR act: Activators via SNCA 5'UTR binding, MLPCN; alpha-synuclein 5'UTR reporter, activators screen; activity score, % (tested at 7.5 µM), hits read low; actives 7.1% (n = 300,000); AID 1814; in the data active = activity score below about -60%
* marks the source's active call; other numbers are inactive results. Not all results are given here.

SMILES	aSyn UTR act
C/C(=N\Nc1nc2ccccc2s1)c1ccc2c(c1)OCO2	-175.5*
O=C(CCNC(=O)c1ccccc1Cl)Nc1nc2ccccc2s1	-83.3*
COc1cccc(COC(=O)Nc2ccccc2F)c1	-146.0*
O=C(Nc1ccc2nn(-c3ccccc3)nc2c1)c1ccc2c(c1)OCCO2	-82.3*
COc1ccc2c(c1)CC/C2=N\NC(=O)c1ccccc1	-111.3*
CCOC(=O)c1c(C)oc2c1c1c(c3ccccc32)OCN(Cc2ccccn2)C1	-101.5*
CCCNC(=O)Nc1nc2ccccc2s1	-117.8*
Cc1cc(NCCCn2ccnc2)n2nc(C)c(-c3ccc(Cl)cc3)c2n1	53.8
CC(C)(C)c1nnc(N/N=C/c2ccccc2O)n(N)c1=O	110.0
Cc1cccc(-c2noc(CCc3ccccc3)n2)c1	-121.0*
c1ccc(Nc2ncnc3c2oc2ccccc23)cc1	-139.1*
CC(C)C(=O)Nc1ccc(NC(=O)c2cc3ccccc3o2)cc1	-90.3*
Cc1ccc(OCc2nc(-c3cccs3)no2)c([N+](=O)[O-])c1	-64.2*
O=c1[nH]c2ccccc2c2nc3ccccn3c12	-113.3*
CCOc1ccc2nc(NC(=O)Cc3cccs3)sc2c1	-136.9*
O=C(/C=C/c1ccccc1Cl)NCc1ccco1	-120.1*
O=C(CSCc1ccccc1)Nc1ccc(F)c(F)c1	-136.1*
O=C(Nc1nc2ccccc2[nH]1)C1CCCO1 (stereo unspecified)	-79.1*
CCn1c(-c2cc(-c3ccc(OC(C)C)cc3)nc3ccccc23)n[nH]c1=S	-104.0*
CCNC(=S)N=Nc1c(O)[nH]c2ccc(C(C)C)cc12	63.2
O=C(c1cnn2cccnc12)N1CCN(c2ccccc2)CC1	-64.4*
COc1ccc(C2=Nn3c(nnc3-c3ccccc3OC)SC2)cc1OC	107.0
Cc1ccc(-c2cc3nc(C)cc(NCc4ccco4)n3n2)cc1	-156.8*
Cc1ccccc1NC(=O)Nc1ccc(C(F)(F)F)cc1	-100.3*
O=C(CN1CCOCC1)Nc1nc2ccc([N+](=O)[O-])cc2s1	-62.3*
SMILES	aSyn UTR act
Cc1cccc(OCC2=NS(=O)(=O)c3ccccc3N2)c1	-93.4*
Cc1cc(NC(=O)c2noc3c2CCCCC3)nn1Cc1ccc(Cl)cc1	-70.7*
COc1ccc(Cc2nc(-c3ccccc3)no2)cc1	-175.7*
O=C(CSc1nccn1-c1ccccc1)Nc1ccc2c(c1)OCO2	-69.4*
CCOC(=O)C(CC)(CC)C(=O)/C=C/c1ccc(Br)cc1	-92.5*
COc1ccc(OC)c(C(=O)Nc2ccc3[nH]ccc3c2)c1	-112.1*
CC(=O)c1ccc(OCc2cc(C(=O)N(C)CCOc3ccc(C)cc3)no2)cc1	-170.1*
Nc1c(-c2ccccc2)cnn1-c1ccccc1	-110.2*
O=C(NC(c1ccc(Cl)cc1)c1cc(Cl)c2cccnc2c1O)c1cccnc1 (stereo unspecified)	98.0
Cc1csc(NC(=O)CSc2nnc(-c3ccncc3)o2)n1	-99.4*
COc1ccc(-c2nc(-c3ccc(O)cc3O)cs2)cc1OC	-93.7*
O=C(Nc1ncccc1O)c1ccc2c(c1)OCCO2	-222.2*
CCCCNC(=S)N=Nc1c(O)[nH]c2ccccc12	-81.3*
Cc1cc(NC(=O)c2cccc(Br)c2)n[nH]1	-141.4*
COc1ccc(-c2coc3cc(OC)cc(O)c3c2=O)cc1	-129.8*
Oc1ccc(F)cc1-c1cc(-c2ccc3c(c2)OCCO3)n[nH]1	-151.5*
CCOC(=O)C(=Cc1ccc(Br)cc1)C(=O)OCC	-121.4*
Cc1ccc(C(=O)NC2=NCCS2)cc1	-118.4*
Cc1c(C(=O)NCc2ccoc2)oc2ccc3c(c12)C(=O)CC(C)(C)O3	-464.0*
Cn1cnnc1Sc1ccc(/C=C/C(=O)c2ccc(O)cc2)cc1[N+](=O)[O-]	-110.8*
COc1ccc(Oc2ncnc3sccc23)cc1	-95.1*
Nc1nc(N)c2cc(Sc3ccc4ccccc4c3)ccc2n1	96.1
COc1cc(/C=C/[N+](=O)[O-])ccc1OC(=O)/C=C/c1ccc(F)cc1	-71.6*
Cc1nnc2n1N=CC=C(c1ccccc1)S2	-94.0*
O=C(Nc1nc2ccc(F)cc2s1)C1=NN(c2ccccc2)C(=O)CC1	-97.3*
SMILES	aSyn UTR act
Nc1ccc(C#Cc2c(-c3ccsc3)oc3ccc(N4CCOCC4)cc23)cc1	-167.8*
CC1=C/C(=C(/c2cc(C)c(O)c(Br)c2)c2ccccc2S(=O)(=O)O)C=C(Br)C1=O	61.1
CC(=O)c1ccc(N/N=C(/C(N)=O)C2=NC(C)(C)Cc3ccccc32)cc1	56.4
COc1ccc(OCc2cc(C(=O)NC3CCOC(C)(C)C3)no2)c2ccccc12 (stereo unspecified)	-183.3*
CC(C)N=C1NN=C(c2ccc(Cl)c(Cl)c2)CS1	-228.1*
Clc1ccc(CSc2ncccn2)cc1	-80.0*
CC(C)N1CCc2c(sc(NC(=O)c3ccc4ccccc4c3)c2C(N)=O)C1	-97.0*
CC(C)NC(=O)c1[nH]nc2c1CCc1ccccc1-2	-164.9*
CCc1sc(C(=O)Nc2nccs2)cc1C	-122.6*
CCOc1ccc(C(=O)Nc2ccc3c(c2)OCCO3)cc1OC	-143.6*
Cc1ccc(-c2nc(-c3ccccc3)no2)c(Cl)c1	95.5
Cc1cc(C)c2nc(NNC(=O)c3ccc(S(=O)(=O)N4CCCC(C)C4)cc3)sc2c1 (stereo unspecified)	72.9
Cn1c(CCNC(=O)c2ccco2)nc2cc(NC(=O)c3ccccc3)ccc21	-91.1*
O=C(N/N=C/C(Br)=C\c1ccccc1)c1ccco1	-225.6*
COc1ccc(NC(=O)c2c(Cl)nc3ccccn23)cc1	-142.4*
CCOc1ccc(Nc2cc(C)c3ccccc3n2)cc1	-84.5*
CC(C)c1ccc(OCc2ccc(C(=O)O)o2)cc1	-94.0*
Cc1cc(NC(=O)c2ccc3c(c2)OCCO3)ccc1NC(=O)c1ccco1	-66.2*
CC(=O)Nc1ccc(/C=N/Nc2nncc3ccccc23)cc1	-126.2*
Cn1c2ccccc2c(=O)c2cc(C#CC3(O)CCCCC3)ccc21	76.9
O=C(Nc1ccc(Oc2cccnc2)cc1)c1ccccc1F	-114.7*
O=C(Nc1ccc(N2CCCC2)c(Cl)c1)c1cccs1	-114.0*
S=C(NN=C1C2CC3CC(C2)CC1C3)Nc1ccccc1	-70.0*
Cc1ccc(-c2cc(C(=O)NCc3ccco3)c3ccccc3n2)s1	-65.2*
O=C(Nc1nc2ccccc2[nH]1)C1CCCC1	-80.5*
SMILES	aSyn UTR act
CCC(=O)N1CCC(c2ccc(OC)cc2)=N1	-75.4*
O=c1[nH][nH]c(-c2ccccc2O)c1C(C[N+](=O)[O-])c1ccc(Br)cc1 (stereo unspecified)	-94.8*
CC1(C)COC(/C=C/c2ccc([N+](=O)[O-])cc2)=N1	-93.0*
O=C(CSc1ncc(-c2ccc(F)cc2)n1Cc1ccco1)Nc1ccc2c(c1)OCO2	-150.5*
COc1ccccc1C(=O)NNC(=O)c1cccc([N+](=O)[O-])c1	-61.7*
C/C(=N\Nc1nc(C)cc(-c2ccccc2)n1)c1ccccc1	-101.9*
CCC(=O)N1CCN(c2ccc(NC(=O)c3ccc([N+](=O)[O-])o3)cc2)CC1	60.7
CN(C)C(=O)CSc1nnc(C23CC4CC(CC(C4)C2)C3)o1	-159.9*
O=Cc1ccc(OCc2ccc3c(c2)OCO3)cc1	-76.5*
Cc1ccc(/C=C/C(=O)c2cc(Br)ccc2OC(=O)c2ccco2)cc1	-94.2*
Cc1cc(O)c(NC(=O)c2ccc(Br)o2)cc1C	-178.4*
CCOC(=O)c1ccc(NC(=O)c2ccc3c(c2)OCO3)cc1	-117.8*
COC(=O)c1c(NC(=O)/C=C/C(=O)O)sc(C)c1-c1ccc(C(C)C)cc1	-68.1*
Cc1cc(C)n2c(Br)c(CSc3nc4ccccc4o3)nc2n1	-87.2*
O=C(NCc1nc2ccccc2[nH]1)c1cccs1	-63.6*
COc1ccc(OC)c(C(=O)/C=C/c2ccccc2C(F)(F)F)c1	-197.9*
CCC(=O)Nc1cc2nn(-c3ccc(C)cc3)nc2cc1C	80.3
O=C(Nc1cccc2nsnc12)c1ccc2c(c1)OCO2	-109.7*

Screening data as filed in PubChem BioAssay.
